In PubChem BioAssay AID1159580 (chemical genetic matrix, 2015):
In all, about 5,500 compounds went through this assay and about 2,000 (36%) were called active. Inconclusive results (about 18%) are left out. Cut-off read from the data, not from the text of the source: active = normalized growth mostly below about 0.91 (no sharp cut-off); inconclusive = no clear call, values can overlap the other calls; inactive = mostly above about 0.92. The list shows a part of the results.

Assay: chemical genetic growth profiling, strain panel (AID 1159580);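 note: tested at 20 µM; growth read once vehicle control cultures reached saturation at 30 °C; 1 = growth at the plate median or of vehicle wells; lower values mean less growth of the strain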
Settings: growth OD

Measured: normalized growth

CN[C@@H]1[C@H](O)[C@H](NC)[C@H]2O[C@@]3(O)C(=O)C[C@@H](C)O[C@H]3O[C@@H]2[C@H]1O
inactive: S. cerevisiae deletion strains, locus YJR075W, strain HOC1, stronger effect = lower value 1.01 | S. cerevisiae deletion strains, locus YKL009W, strain mrt4, stronger effect = lower value 1.02 | S. cerevisiae deletion strains, locus YKL068W, stronger effect = lower value 1.01 | S. cerevisiae deletion strains, locus YKL085W, strain MDH1 (second series), stronger effect = lower value 1.01 | S. cerevisiae deletion strains, locus YKL085W, strain MDH1, stronger effect = lower value 1.01 | S. cerevisiae deletion strains, locus YKL160W, strain elf1, stronger effect = lower value 1.01 | S. cerevisiae deletion strains, locus YKL190W, strain CNB1, stronger effect = lower value 1 | S. cerevisiae deletion strains, locus YKR001C, strain vps1, stronger effect = lower value 1.02 | S. cerevisiae deletion strains, locus YKR026C, strain gcn3, stronger effect = lower value 1.01 | S. cerevisiae deletion strains, locus YKR091W, strain srl3, stronger effect = lower value 1 | S. cerevisiae deletion strains, locus YLL001W, strain dnm1, stronger effect = lower value 1.02 | S. cerevisiae deletion strains, locus YLL026W, stronger effect = lower value 1 | S. cerevisiae deletion strains, locus YLL041C, strain sdh2, stronger effect = lower value 0.999 | S. cerevisiae deletion strains, locus YLR027C, strain aat2, stronger effect = lower value 1.01 | S. cerevisiae deletion strains, locus YLR039C, strain RIC1, stronger effect = lower value 1.05 | S. cerevisiae deletion strains, locus YLR058C, strain SHM2, stronger effect = lower value 1.01 | S. cerevisiae deletion strains, locus YLR102C, strain apc9, stronger effect = lower value 1.02 | S. cerevisiae deletion strains, locus YLR113W, strain HOG1, stronger effect = lower value 0.967 | S. cerevisiae deletion strains, locus YLR221C, strain rsa3, stronger effect = lower value 0.981 | S. cerevisiae deletion strains, locus YLR258W, strain gsy2, stronger effect = lower value 0.999 | S. cerevisiae deletion strains, locus YLR262C, strain YPT6 (second series), stronger effect = lower value 1.05 | S. cerevisiae deletion strains, locus YLR262C, strain YPT6, stronger effect = lower value 1.06 | S. cerevisiae deletion strains, locus YLR268W, strain sec22, stronger effect = lower value 1.04 | S. cerevisiae deletion strains, locus YLR320W, strain mms22, stronger effect = lower value 0.974 | S. cerevisiae deletion strains, locus YLR330W, strain CHS5, stronger effect = lower value 1.01 | S. cerevisiae deletion strains, locus YLR342W, strain FKS1 (second series), stronger effect = lower value 1 | S. cerevisiae deletion strains, locus YLR342W, strain FKS1, stronger effect = lower value 1.02 | S. cerevisiae deletion strains, locus YLR357W, strain rsc2, stronger effect = lower value 1 | S. cerevisiae deletion strains, locus YLR370C, strain arc18, stronger effect = lower value 0.995 | S. cerevisiae deletion strains, locus YLR371W, strain rom2, stronger effect = lower value 1.02 | S. cerevisiae deletion strains, locus YLR384C, strain iki3, stronger effect = lower value 1.01 | S. cerevisiae deletion strains, locus YLR418C, strain cdc73, stronger effect = lower value 1.03 | S. cerevisiae deletion strains, locus YML016C, strain PPZ1, stronger effect = lower value 1.01 | S. cerevisiae deletion strains, locus YML032C, strain rad52, stronger effect = lower value 1.04 | S. cerevisiae deletion strains, locus YML120C, strain ndi1, stronger effect = lower value 1 | S. cerevisiae deletion strains, locus YML124C, strain tub3, stronger effect = lower value 1.02 | S. cerevisiae deletion strains, locus YMR058W, strain fet3, stronger effect = lower value 1.01 | S. cerevisiae deletion strains, locus YMR078C, strain ctf18, stronger effect = lower value 1.02 | S. cerevisiae deletion strains, locus YMR125W, strain sto1, stronger effect = lower value 0.99 | S. cerevisiae deletion strains, locus YMR129W, stronger effect = lower value 0.999 | S. cerevisiae deletion strains, locus YMR205C, strain PFK2, stronger effect = lower value 1 | S. cerevisiae deletion strains, locus YMR223W, strain ubp8, stronger effect = lower value 1.01 | S. cerevisiae deletion strains, locus YMR231W, strain pep5, stronger effect = lower value 1 | S. cerevisiae deletion strains, locus YMR263W, strain SAP30, stronger effect = lower value 1.01 | S. cerevisiae deletion strains, locus YMR307W, strain GAS1, stronger effect = lower value 1.03 | S. cerevisiae deletion strains, locus YNL067W, strain RPL9B, stronger effect = lower value 1.02 | S. cerevisiae deletion strains, locus YNL071W, strain lat1, stronger effect = lower value 0.996 | S. cerevisiae deletion strains, locus YNL128W, strain TEP1, stronger effect = lower value 1.02 | S. cerevisiae deletion strains, locus YNL153C, strain GIM3, stronger effect = lower value 1 | S. cerevisiae deletion strains, locus YNL183C, strain NPR1, stronger effect = lower value 0.94 | S. cerevisiae deletion strains, locus YNL209W, strain ssb2, stronger effect = lower value 0.999 | S. cerevisiae deletion strains, locus YNL233W, strain BNI4, stronger effect = lower value 1.02 | S. cerevisiae deletion strains, locus YNL248C, strain rpa49, stronger effect = lower value 0.954 | S. cerevisiae deletion strains, locus YNL250W, strain rad50, stronger effect = lower value 1.02 | S. cerevisiae deletion strains, locus YNL271C, strain bni1, stronger effect = lower value 1.01 | S. cerevisiae deletion strains, locus YNL298W, strain CLA4, stronger effect = lower value 1.03 | S. cerevisiae deletion strains, locus YNL307C, strain MCK1, stronger effect = lower value 1.03 | S. cerevisiae deletion strains, locus YNL322C, strain KRE1 (second series), stronger effect = lower value 1 | S. cerevisiae deletion strains, locus YNL322C, strain KRE1, stronger effect = lower value 1.01 | S. cerevisiae deletion strains, locus YNR049C, strain mso1, stronger effect = lower value 1.01 | S. cerevisiae deletion strains, locus YNR052C, strain pop2, stronger effect = lower value 1.02 | S. cerevisiae deletion strains, locus YOL006C, strain TOP1, stronger effect = lower value 1.08 | S. cerevisiae deletion strains, locus YOL012C, strain htz1 0.978 | S. cerevisiae deletion strains, locus YOL147C, strain pex11, stronger effect = lower value 1.02 | S. cerevisiae deletion strains, locus YOR001W, strain rrp6, stronger effect = lower value 1.02 | S. cerevisiae deletion strains, locus YOR061W, strain CKA2, stronger effect = lower value 1.02 | S. cerevisiae deletion strains, locus YOR069W, strain VPS5, stronger effect = lower value 1.01 | S. cerevisiae deletion strains, locus YOR070C, strain gyp1, stronger effect = lower value 1 | S. cerevisiae deletion strains, locus YOR080W, strain dia2, stronger effect = lower value 1.01 | S. cerevisiae deletion strains, locus YOR083W, strain WHI5, stronger effect = lower value 0.982 | S. cerevisiae deletion strains, locus YOR106W, strain vam3, stronger effect = lower value 1.02 | S. cerevisiae deletion strains, locus YOR136W, strain idh2, stronger effect = lower value 1.02 | S. cerevisiae deletion strains, locus YOR144C, strain elg1, stronger effect = lower value 1.02 | S. cerevisiae deletion strains, locus YOR184W, strain ser1, stronger effect = lower value 1.03 | S. cerevisiae deletion strains, locus YOR231W, strain MKK1, stronger effect = lower value 0.953 | S. cerevisiae deletion strains, locus YOR265W, strain rbl2, stronger effect = lower value 1.01 | S. cerevisiae deletion strains, locus YOR270C, strain vph1, stronger effect = lower value 1.01 | S. cerevisiae deletion strains, locus YOR290C, strain snf2, stronger effect = lower value 0.978 | S. cerevisiae deletion strains, locus YOR316C, strain cot1, stronger effect = lower value 1.01 | S. cerevisiae deletion strains, locus YPL051W, strain arl3, stronger effect = lower value 1.01 | S. cerevisiae deletion strains, locus YPL055C, strain LGE1, stronger effect = lower value 1.02 | S. cerevisiae deletion strains, locus YPL078C, strain atp4, stronger effect = lower value 1.02 | S. cerevisiae deletion strains, locus YPL106C, strain sse1, stronger effect = lower value 0.991 | S. cerevisiae deletion strains, locus YPL240C, strain hsp82, stronger effect = lower value 0.995 | S. cerevisiae deletion strains, locus YPL241C, strain CIN2, stronger effect = lower value 1.01 | S. cerevisiae deletion strains, locus YPL256C, strain CLN2, stronger effect = lower value 0.962 | S. cerevisiae deletion strains, locus YPR119W, strain clb2, stronger effect = lower value 1.02 | S. cerevisiae deletion strains, locus YPR141C, strain kar3, stronger effect = lower value 1.02 | S. cerevisiae deletion strains, locus YPR163C, strain tif3, stronger effect = lower value 1.02 | S. cerevisiae deletion strains, locus YPR167C, strain met16, stronger effect = lower value 1.03 | S. cerevisiae deletion strains, strain wtn01, stronger effect = lower value 1.03 | S. cerevisiae strains, strain wild type, stronger effect = lower value 1.01
